MRP reversal: MRP-mediated drug resistance reversal; H69AR cells + 2 uM doxorubicin, CellTiter-Glo, 72 h; differential viability (reversal), % at 10 µM; 85,000 tested, 0.04% active;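 active = viability drop by adding the cancer drug above about 55%, with treated viability meeting a 40% cutoff, limit read from the data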;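 also: larger differential means the compound sensitizes cells more to doxorubicin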
Pyk2 oligo antag: Pyk2 (human) oligomerization antagonism; Q293 cells, Pyk2 FERM NanoBiT luminescence; active compounds read low; z-score (the deposit names both 25 µM and 10 µM); 99,000 tested, 0.83% active;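 active = Z-score of -3 or lower, scaled per plate to the spread of control and sample wells; inactive = z-score above -3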;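 also: negative z-score means lost luminescence so less FERM oligomerization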
MRP1 act: activators of MRP-1 | H69AR cells + doxorubicin, viability rescue, CellTiter-Glo | viability increase, % at 10 µM | 140,000 tested, 0.61% active | AID 799;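 active = viability gain under doxorubicin at or above a set limit, the compound median plus 3 SD, cut at about 4.7% in these data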;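 also: MRP-1 overexpressing cells given doxorubicin 25 µM after compound pretreatment; 18-22 h compound pretreatment then 72 h with doxorubicin before readout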
CD11b adhes inh: CD11b/CD18-fibrinogen binding inhibition | P05107+P11215 | 93,000 tested, 0.54% active | inhibition, % at 10 µM | AID 1497 | K562 CD11b/CD18 adhesion to fibrinogen, ATPlite luminescence; Mn2+ added to activate the integrin;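 active = primary inhibition of 50% or more at 10 µM, then 40% or more on retest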
Target sequence (P05107 whole entry, looked up, other chains not shown): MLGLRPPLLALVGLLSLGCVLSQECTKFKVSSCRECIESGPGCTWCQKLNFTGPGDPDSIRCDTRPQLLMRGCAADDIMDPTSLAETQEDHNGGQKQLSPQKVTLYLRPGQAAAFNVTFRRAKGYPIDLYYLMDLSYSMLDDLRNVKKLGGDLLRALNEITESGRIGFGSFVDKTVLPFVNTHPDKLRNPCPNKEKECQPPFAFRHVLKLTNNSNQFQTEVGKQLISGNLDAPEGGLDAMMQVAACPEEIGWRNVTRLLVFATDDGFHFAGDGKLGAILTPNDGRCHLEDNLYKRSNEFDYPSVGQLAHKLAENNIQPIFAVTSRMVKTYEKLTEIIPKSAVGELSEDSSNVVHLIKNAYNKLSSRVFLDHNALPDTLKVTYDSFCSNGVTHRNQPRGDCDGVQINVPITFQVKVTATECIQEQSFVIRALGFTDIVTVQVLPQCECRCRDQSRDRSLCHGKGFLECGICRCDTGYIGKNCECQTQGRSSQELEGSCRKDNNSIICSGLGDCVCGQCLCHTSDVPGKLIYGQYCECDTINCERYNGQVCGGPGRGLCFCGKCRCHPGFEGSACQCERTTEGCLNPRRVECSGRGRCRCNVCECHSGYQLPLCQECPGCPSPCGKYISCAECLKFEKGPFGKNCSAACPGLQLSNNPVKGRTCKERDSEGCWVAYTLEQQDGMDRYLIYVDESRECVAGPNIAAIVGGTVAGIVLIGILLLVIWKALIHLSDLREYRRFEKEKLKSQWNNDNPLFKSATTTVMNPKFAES
Cav32 inh: inhibitors of human Cav3.2 T-type calcium channel | O95180 | Cav3.2-expressing cells, Fluo-4 calcium fluorescence FDSS; active compounds read low | B-score at 10 µM | 100,000 tested, 4% active | AID 449739;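 active = single-dose well whose peak fluorescence ratio is a statistical outlier from its plate by either plate-standardised score or position-corrected B-score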
CD11b adhes enh: CD11b/CD18-fibrinogen binding enhancement. P05107+P11215. activation, % at 10 µM. K562 CD11b/CD18 adhesion to fibrinogen, ATPlite luminescence. 93,000 tested, 0.07% active;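 active = 10 µM primary screen giving 50% or more activity, confirmed by 40% or more on retest at that dose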
Hits are given with their value; – = inactive; · = no result given. Sampled rows, rich in hits. Any-hit rate of the full collection: about 4.1%.

SMILES	MRP reversal	Pyk2 oligo antag	MRP1 act	CD11b adhes inh	Cav32 inh	CD11b adhes enh
c1ccc2c(c1)ncn2CCCOc1ccc2c(c1)CCC2	–	–	–	–	–	–
CCN(CC(=O)NC(C)C)C(=O)c1ccc(Cl)cc1	·	·	6.0	–	·	–
COc1ccccc1-c1nnc(NC(=O)c2ccc(S(=O)(=O)N(C)C)cc2)o1	–	–	–	–	–	–
Cc1nnc(SC(C)C(=O)Nc2ccc(Cl)cn2)n1Cc1ccccc1 (stereo unspecified)	–	–	–	–	–	–
O=C(CN(C(=O)c1ccc(Cl)cc1)C1CCCCC1)Nc1ccc(Cl)c([N+](=O)[O-])c1	·	·	–	–	·	–
Fc1ccc(N2CCN(c3ncnc4c3nnn4Cc3ccccc3Cl)CC2)cc1	–	–	5.0	·	–	·
COc1ccc(C(=O)NCc2cccnc2)cc1S(=O)(=O)N1CCOCC1	–	–	–	–	–	–
Cc1onc(-c2ccccc2Cl)c1C(=O)Nc1ccc(F)c(F)c1	·	–	–	–	-4.08	–
CCOC(=O)c1c(-c2cccc([N+](=O)[O-])c2)csc1NC(=O)CCCOc1ccccc1	·	·	–	–	·	–
COc1ccc(CCN2C(=O)c3[nH]nc(-c4ccccc4O)c3C2c2cccc(O)c2)cc1OC (stereo unspecified)	–	-3.8	–	–	–	–
Cc1c(C(=O)NCCC2=CCCCC2)oc2ccc(S(=O)(=O)N3CCOCC3)cc12	–	–	–	–	-4.1	–
COC(=O)c1ccc2c(c1)C(C)(C)C(/C=C/c1ccccc1O)=[N+]2C	·	–	–	·	-3.68	·
CCOC(=O)C1CCCN(C(=O)c2ccc(CNc3c(N4CCC(C)CC4)c(=O)c3=O)cc2)C1 (stereo unspecified)	–	·	–	–	–	–
CCCCCCCCOC(=O)c1ccc(N)cc1	–	-3.3	–	·	–	·
COc1ccc(/C=N/NC(=O)CCCOc2ccc(Cl)cc2Cl)cc1	·	·	–	·	·	·
C/C(=N\NC(=O)c1ccc(Cn2cc(Br)cn2)o1)c1cccc(NC(=O)C(C)C)c1	·	·	–	·	·	·
COc1cccc(CNc2cnc3ccccc3c2)c1O	–	–	–	·	-4.5	·
CN(C)c1ccc(NC(=O)/C=C/c2c(Cl)cccc2Cl)cc1	·	·	–	–	·	–
Cc1ccc(N2C(=O)CC(NNc3nc4ccccc4s3)C2=O)cc1 (stereo unspecified)	·	·	–	·	·	·
COc1ccc(CCNC(=O)c2nnc(Cc3c(F)cccc3Cl)o2)cc1OC	–	–	–	–	–	–
CC(NC(=O)C(C)(C)C)c1nc2ccccc2n1C (stereo unspecified)	–	–	–	–	–	–
Cc1ccc(N=Nc2c(N)[nH]n3c(=O)cc(-c4ccccc4)nc23)cc1	·	–	6.0	·	-7.5	·
Cn1nc(C(F)(F)F)c(C(=O)Nc2ccc(C(F)(F)F)cc2)c1Cl	·	–	6.2	·	–	·
Cc1occc1C(=O)Nc1cccc(C(F)(F)F)c1	–	–	–	·	–	·
CC(=O)Nc1cccc2c1C(=O)NC2=O	–	–	–	–	–	–
SMILES	MRP reversal	Pyk2 oligo antag	MRP1 act	CD11b adhes inh	Cav32 inh	CD11b adhes enh
Cc1cc(C)n(CC(O)Cn2c3ccccc3c3ccccc32)n1 (stereo unspecified)	–	–	–	–	–	–
Cc1ccc(Cl)cc1NC(=O)CC(O)(C(F)(F)F)C(F)(F)F	–	–	–	98.5	-2.73	–
Cc1ccccc1C(=O)Nc1nc(=S)ss1	·	–	–	100	-5	–
COc1ccccc1/C=C/C(=O)OCC(=O)Nc1ccccc1Sc1ccccc1	·	·	–	·	·	·
COc1ccccc1NC(=O)C1=C(C)NC(SCC(=O)c2ccccc2)=C(C#N)C1c1ccco1 (stereo unspecified)	–	–	–	–	–	–
COc1cc(NC(=O)CSc2nc3ccccc3cc2Cc2ccccc2)cc(OC)c1	·	–	–	·	–	·
O=C(NC(c1ccccc1)c1ccccc1)c1ccc(Br)o1	–	–	–	–	–	–
CCOC(=O)Cc1csc(NC(=S)NC(=O)C(C)(C)C)n1	·	·	12.9	·	·	·
O=C1COc2ccc(C(=O)CSc3nnc(Cc4cccs4)n3-c3ccc(Cl)cc3)cc2N1	–	–	–	·	-3.9	·
Cc1ccc2cc(/C=N/NC(=O)CN3CCOCC3)c(Cl)nc2c1	·	–	–	–	–	–
COc1ccc2nc(NC(=S)N(C)C)sc2c1	–	–	–	60	–	–
O=C(NC(Cc1ccccc1)c1nc2ccccc2[nH]1)C1CC(=O)N(c2ccc3c(c2)OCCO3)C1 (stereo unspecified)	–	–	–	–	–	–
COc1ccccc1OCc1ccc(C(=O)N2N=C(C(F)F)CC2(O)C(F)F)o1 (stereo unspecified)	·	–	–	82	·	–
Cc1nn(Cc2ccc(Cl)cc2)c(C)c1NC(=O)CSc1nc2c(c(C(F)(F)F)n1)CCc1ccccc1-2	·	–	–	·	-3.9	·
COc1ccc(NC(=O)Cn2cc(C(=O)c3ccco3)c3ccccc32)cc1	–	-3	6.7	–	–	–
O=C(CSc1nc2ccccc2o1)NC(=O)NCc1ccccc1	–	–	–	·	-6.52	·
Cc1cccc(N2CCN(C(c3cccs3)c3nnnn3C(C)(C)C)CC2)c1C (stereo unspecified)	–	–	–	–	-6.36	–
CCCCNC(=O)c1c(N)n(/N=C/c2ccccn2)c2nc3ccccc3nc12	·	·	–	–	–	–
Cc1nc(/N=C(\N)Nc2ccccc2)nc2ccccc12	–	·	–	–	–	–
CCc1ccccc1NC(=O)CSc1ncn[nH]1	–	–	–	–	–	–
CCOC(=O)C1=C(C)N=C2SC(C)C(=O)N2C1c1cccc(F)c1 (stereo unspecified)	–	–	–	–	-6.49	–
Cc1cc(C(c2nnnn2Cc2ccccc2)N2CCOCC2)c(C)n1-c1ccc2c(c1)OCO2 (stereo unspecified)	–	–	–	–	-4.6	–
O=C(CSCC(=O)N1CCCCC1)Nc1nc(-c2cccs2)cs1	–	·	–	–	-3.67	–
CN(C)c1nccc(N(Cc2ccccc2)Cc2ccccc2)c1C#N	–	–	–	–	-5.7	–
Cc1cc(C)n2c(Br)c(CSc3nc4ccccc4s3)nc2n1	·	·	–	·	·	·

Screening results: PubChem BioAssay, several laboratories
